Sm TGR inh: qHTS Assay for the Inhibitors of Schistosoma Mansoni Peroxiredoxins | purified TGR, DTNB reduction, TNB absorbance 405 nm | AID 485364, 2010 | Schistosoma mansoni thioredoxin glutathione reductase (TGR), Q962Y6 | Potency, µM (highest dose often 114 µM), for inactives: at the top dose activity change, negative = inhibition, actives largely listed as inhibitors | 360,000 tested, 3% active; further: nearly all actives have a fitted effect of over 60% in size
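Kinetic colorimetric format: TGR-catalysed, NADPH-driven DTNB reduction monitored via TNB absorbance. Enzyme dispensed at 20 nM; compound exposure 15 min at room temperature before reaction start.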
Giardia FBPA inh: qHTS Assay for Inhibitors of Fructose-1,6-bisphosphate Aldolase from Giardia Lamblia; 290,000 tested, 0.71% active; Potency, µM (series often up to 59.6 µM), inactives show at the highest dose activity, negative = inhibition, hits mostly inhibitors; A8B2U2; purified Giardia FBPA; AID 2451, 2010; further: nearly all actives have a fitted effect of over 55% in size
Target sequence (A8B2U2 whole entry, looked up): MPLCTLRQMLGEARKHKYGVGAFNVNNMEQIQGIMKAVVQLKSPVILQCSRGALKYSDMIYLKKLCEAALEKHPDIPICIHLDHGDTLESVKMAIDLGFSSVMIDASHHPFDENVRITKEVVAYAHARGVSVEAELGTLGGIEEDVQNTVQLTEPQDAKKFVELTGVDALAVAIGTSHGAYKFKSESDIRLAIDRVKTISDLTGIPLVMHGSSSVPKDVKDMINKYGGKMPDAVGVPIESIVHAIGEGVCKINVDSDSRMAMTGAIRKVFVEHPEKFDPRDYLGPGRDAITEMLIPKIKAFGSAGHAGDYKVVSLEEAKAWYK
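40 nM FBPA preincubated 10 min at RT with compound (up to 57.5 uM final), then substrate plus GAPDH/TPI/NAD/arsenate coupling and diaphorase/resazurin added. Fluorescence read after 20 min at RT, 525/598 nm.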
RE007 growth inh: qHTS Assay for Inhibitors of the HIV-1 protein Vpr; Potency, µM (highest dose often 92.2 µM), for the others: at the top dose activity change, negative = less growth, hits mostly inhibitors; AID 651644, 2012; 360,000 tested, 0.21% active; S. pombe RE007 Vpr strain, BacTiter-Glo ATP luminescence, 24 h; active means well fitted falling curve with a large enough effect; inconclusive means small, poorly fitted or top-dose-only effect; inactive means no such curve, though single readings can be large or run the other way; further: nearly all actives have a fitted effect of over 50% in size
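Fission yeast RE007 carrying one integrated HIV-1 vpr copy, seeded at OD 0.01 in PMG+AL medium with 23 nL pinned compound. Grown 24 h at 30 degrees; viability read by BacTiter-Glo luminescence after 5 min.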
AmpC no deterg: qHTS Inhibitors of AmpC Beta-Lactamase (assay without detergent); P00811; AmpC nitrocefin hydrolysis, absorbance 480 nm, 0.0001% Triton; Potency, µM (highest dose often 57.1 µM), for the others: top-dose activity change, negative = inhibition, actives largely listed as inhibitors; 330,000 tested, 0.52% active; AID 485341, 2010;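 further: plate controls were no compound for no effect and no enzyme for full effect; nearly all actives have a fitted effect of over 20% in size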
Target sequence (P00811 whole entry, looked up): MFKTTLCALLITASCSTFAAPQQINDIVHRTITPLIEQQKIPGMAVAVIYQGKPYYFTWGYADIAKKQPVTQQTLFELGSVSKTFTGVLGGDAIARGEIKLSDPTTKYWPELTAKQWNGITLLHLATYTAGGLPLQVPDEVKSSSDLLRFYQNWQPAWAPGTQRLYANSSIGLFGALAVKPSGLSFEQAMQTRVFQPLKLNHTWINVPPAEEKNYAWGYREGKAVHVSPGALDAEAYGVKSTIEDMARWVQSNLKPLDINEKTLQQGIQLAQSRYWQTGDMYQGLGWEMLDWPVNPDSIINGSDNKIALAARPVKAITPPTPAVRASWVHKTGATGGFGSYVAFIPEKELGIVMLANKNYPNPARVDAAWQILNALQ
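20 mM phosphate pH 7.0 + 0.01% (detergent screen) or 0.0001% Triton X-100; 5.3 nM AmpC reagent; cpd preinc 15 min RT; nitrocefin (800 uM stock) to start; A480 q20 s × 4 min; Activity was normalised to no-enzyme and no-compound control wells.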
AmpC inh detg: qHTS Inhibitors of AmpC Beta-Lactamase (assay with detergent); Potency, µM (top dose mostly 114 µM), inactives show at the highest dose activity change, negative = inhibition, most hits filed as inhibitors; AmpC hydrolysis of nitrocefin, absorbance 480 nm, 0.01% Triton; 370,000 tested, 0.041% active;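 further: 0% = no-compound wells and -100% = no-enzyme wells; nearly all actives have a fitted effect of over 25% in size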
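20 mM phosphate pH 7.0 + 0.01% (detergent screen) or 0.0001% Triton X-100; 5.3 nM AmpC reagent; cpd preinc 15 min RT; nitrocefin (800 uM stock) to start; A480 q20 s × 4 min; Activity was normalised to no-enzyme and no-compound control wells.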
* = called active by the depositor; ? = inconclusive; . = no result given; ! = repeats disagree; [ ] = another dose, or the depositor's remark. Most compounds without a hit are left out; they make up all but 3.4% or so of the library. Unless noted, the call rests on the fitted dose curve; in most records, active means well fitted curve in the direction sought with a large enough effect; inconclusive means small, poorly fitted or top-dose-only effect, or another doubt; inactive means no such curve, though single readings can be large; an effect the other way counts as inactive or inconclusive. Unless noted, on the % scale 0 is the no-effect control and ±100 the full control effect; potency means the concentration at half of the fitted maximal effect.

SMILES | Sm TGR inh | Giardia FBPA inh | RE007 growth inh | AmpC no deterg | AmpC inh detg
O=C(O)C1C2C=CC(O2)C1C(=O)Nc1cccc(C(F)(F)F)c1 (centres undefined) | 100µM* | -2% | -30% | -10% | ?
O=CN1CCN(C2CC(=O)N(c3ccc(Br)cc3)C2=O)CC1 (centres undefined) | ? | 2% | ? | 4% | ?
O=C(CSc1nc2ccc(Cl)cc2[nH]1)N1CCN(C(=O)c2ccco2)CC1 | 50µM* | -5% | . | -6% | -3%
CC(C)N1C(=O)/C(=C/C=C/c2ccco2)C(=O)N(Cc2ccco2)C1=O | 3.5µM* | 0% | -18% | -23% | -10%
Cc1onc(-c2ccccc2Cl)c1C(=O)OCN1C(=O)c2ccccc2C1=O | 0% | 1% | 23% | -3% | ?
O=C(NC1CC1)C1CC(=O)N(c2cccc(Cl)c2)C1 (centres undefined) | 7.1µM* | . | -6% | -43% | -3%
CC1CCCC(NC(=O)NC(=O)COC(=O)c2ccc(O)cc2O)C1C (centres undefined) | 0% | . | -4% | -23% | -1%
CCc1cc(=O)oc2cc(OCC(=O)N3CCc4ccccc43)ccc12 | -2% | 3% | . | -21% | -21%
Oc1ccc(OCc2ccccc2)cc1 | . | -2%[21.7 µM] | . | . | .
O=c1c2c3c(sc2n2cnnc2n1-c1ccccc1)N(Cc1ccccc1)CCC3 | 25µM* | -12% | -2% | 37% | ?
NC(=O)c1ccc(C(=O)Nc2ccc([As](=O)(O)O)cc2)cc1 | 45µM* | 1% | . | -2% | -1%
Oc1c(Br)cc(Br)cc1CNc1ccc(F)cc1 | ? | ? | ? | ? | 2%
O=C(NCCc1ccccc1)C(=O)NCC(c1ccco1)S(=O)(=O)c1cccs1 (centres undefined) | 20µM* | . | . | . | 2%
Brc1ccc(C2=CC(c3cccs3)n3ncnc3N2)cc1 (centres undefined) | 22µM* | -10% | -23% | 10µM* | -7%
O=C(COC(=O)c1ccc([N+](=O)[O-])o1)NCc1ccc(F)cc1 | . | . | -20% | -18% | .
Cc1oc(-c2ccc(C(=O)NCCC(C)C)cc2)nc1CS(=O)(=O)c1ccccc1 | 35µM* | . | . | . | 23%
COC(=O)c1cc(C(=O)OC)cc(N2C(=O)CC(Sc3nc(C)cc(C)n3)C2=O)c1 (centres undefined) | ? | 21% | -26% | 31% | 3%
CCOc1ccc(-c2nnc(SCC(=O)Nc3ccc(C)cc3C)o2)cc1 | -5% | . | . | . | -6%
CCCCNC(=O)c1nc2ncc(Br)cn2n1 | 0% | -1% | 9% | 13% | -12%
CC1=C(C(N)=O)C(c2ccc(Br)cc2)n2nc(CCCO)nc2N1 (centres undefined) | 2% | 3% | 5% | -3% | 3%
COCCCNC(=O)C(=O)NCCCOC(C)C | 1% | 1% | 0% | 0.28µM* | 1%
Cc1cc(C)c2nc(N3CCCN(C(=O)c4ccco4)CC3)c(C#N)cc2c1 | 2µM* | ? | 0%[3.69 µM] | 40% | 4%
CC1CCc2nc(NC(=O)COc3ccc(C(C)(C)C)cc3)sc2C1 (centres undefined) | 6% | . | . | . | 22%
Cn1c(=O)c(C(=O)NNC(=O)c2cccc(Cl)c2)c(O)c2ccccc21 | 8% | 8% | 13µM* | -20% | 3%
O=C(O)c1ccccc1SC1CC(=O)N(c2ccccc2)C1=O (centres undefined) | 14µM* | 6% | 10µM* | -18% | -11%
SMILES | Sm TGR inh | Giardia FBPA inh | RE007 growth inh | AmpC no deterg | AmpC inh detg
CCn1c2ccccc2c2cc(NC(=O)CSc3nnc(C4CC4)n3Cc3ccco3)ccc21 | 7.9µM* | -8% | 4% | 63% | -6%
Cc1nc2ccc(N3C(=O)CCC3=O)cc2[nH]1 | 0% | -21% | -10% | -7% | 3%
Cc1ccc(SC(=O)c2c([N+](=O)[O-])c(C)nn2C)cc1 | 5.6µM* | -9% | ? | 14% | -7%
CCOC(=O)C1CCCN(C(c2ccccn2)c2c(C)[nH]c3ccccc23)C1 (centres undefined) | 0.32µM* | 1% | ? | 41% | 1%
Cc1cc(=O)[nH]c(N/N=C/C2=C(N3CCOCC3)C(=C\c3ccc(Cl)cc3)/CC2)n1 | 25µM* | -19% | -7% | -38% | -4%
COc1ccc2cc(C(=O)C3CCCN(C4CCOCC4)C3)ccc2c1 (centres undefined) | 0% | 0% | -15% | 34% | 3%
CCOc1ccc(NC(=O)c2cnccn2)cc1 | 89µM* | -13% | -24% | -9% | 0%
Cc1ccc(-n2nnnc2SCC(=O)Nc2sc(C)c(C)c2C#N)cc1C | ? | 0% | 6% | 0.32µM* | -2%
CCC(=O)Nc1ccc(NCc2ccc(-c3ccccc3)cc2)cc1 | -2% | ? | 1% | -28% | ?
O=C1NC(=O)N(Cc2ccccc2)C(=O)/C1=C/C=C/c1ccco1 | 6.3µM* | 7% | 1% | ? | -6%
O=C(Cn1cnc2ccccc2c1=O)Nc1cccc(-c2nnc3n2CCCCC3)c1 | -7% | 2% | 0% | -1% | -1%
COc1cccc(C2CC(c3ccccc3C)n3nc(N)nc3N2)c1 (centres undefined) | 4% | 2% | 12% | 2.8µM* | ?
Cc1ccc(NC(=O)CSc2nnnn2C)cc1S(=O)(=O)N(C)C | 4% | 1% | 3% | -8% | -1%
CCN(C(=S)Nc1cc(S(=O)(=O)N2CCOCC2)ccc1Cl)c1cccc2ccccc12 | -14% | 7.1µM* | -6% | -43% | -5%
CCCC(=O)NC(Oc1ccc(OC)cc1)C(Cl)(Cl)Cl (centres undefined) | . | 5% | 18% | 4% | 6%
Nc1nnnn1CC(=O)N/N=C/C=C/c1ccccc1 | 8% | 1% | 24% | -25% | 0%
Cc1ccccc1OCCn1ccnc1 | 2% | ? | 1% | -6% | 0%
COc1ccc(Cl)cc1Cn1c(C)c(C(=O)NCc2cccc(C(F)(F)F)c2)sc1=O | . | . | 21%[18.4 µM] | . | .
COC(=O)c1ccccc1NC(=S)NC(=O)C1CCCCC1 | ? | 4% | -15% | -27% | -9%
CCOc1ccc(-c2nnc(SCC(=O)Nc3ccc(C)cc3Cl)o2)cc1 | 18µM* | . | . | . | 27%
CC(/C=N/NC(=O)Cn1cnc2c1c(=O)n(C)c(=O)n2C)=C\c1ccco1 | 25µM* | ? | -19% | 18% | 3%
O=[N+]([O-])c1ccc(C=Nc2cccc3ccccc23)s1 | . | ? | 22µM* | -30% | -14%

Screens (PubChem BioAssay)
